PubChem BioAssay (NCI)
About 83,000 compounds went through this panel and 20% of them were active in at least one assay; those are over-represented in the sample as a whole.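 How to read the values: 0–100, growth inhibition (40 = 60% inhibited); 0, no net growth; -100 to 0, cell death (-40 = 40% of starting cells died; -100 = all dead).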 Unmarked numbers belong to inactive results. Active and inactive are the calls of the source.

System: SK-MEL-5 melanoma
Test: NCI-60 one-dose screen, 48 h (100 = growth as untreated, 0 = no growth, -100 = all killed)
Conditions: 10 µM unless noted
Method: Growth inhibition of the SK-MEL-5 human tumor cell line is measured as a screen for anti-cancer activity. Cells are grown in 96 well plates and exposed to the test compound for 48 hours. Compounds are tested at a single concentration, which is 10^-5 M for most compounds. The reported endpoint is percent growth (GI% or GIPRCNT), where numbers from 0 - 100% represent growth inhibition, and numbers from -100% - 0 represent cell death. For example, a value of 40 represents 60% growth inhibition. A value of 0 means no net growth occurred over the course of the experiment. A value of -40 indicates 40% of cells at the beginning of the experiment died by the end of the experiment. A value of -100 means all cells are dead at the end of the experiment.
NCI-60 Human Tumor Cell Lines Screen was performed using the standard one-dose NCI protocol, which is described in more detail at https://dtp.cancer.gov/discovery_development/nci-60/default.htm.
Compounds with GIPRCNT values below 10 were considered active. Activity score was based on GIPRCNT using the following formula: […]
Score is 0 for GIPRCNT values of 100 or above, 50 for GIPRCNT values of 0, and 100 for GIPRCNT values of -100.

`CC/C=C1/C(=O)C=C[C@@H]1C/C=C\CCCC(=O)OC` was tested, and the growth was 9.82% (active).
With `CCOC(=O)c1ccc2c(c1)c1c(C)c3ccncc3c(C)c1n2C` the growth was -59.7% (active).
With `CCCCCCCCNc1cc2c3c(c1)CCCN3CCC2` the growth was -71.8% (active).
With `O=C1/C=C/[C@@H](O)[C@@H]2C[C@@H](O)C[C@H]2/C=C/CCC[C@H](CCOCc2ccccc2)O1` the growth was -88.3% (active).
`COc1ccc2cc(Cn3cc[n+](Cc4ccc5ccccc5c4)c3)ccc2c1` was tested, and the growth was -24% (active).
For `Cc1nc2ccccc2c(/C=C/c2ccc(C(F)(F)F)cc2)c1C(=O)/C=C/c1ccccc1`, the growth was -79% (active).
With `COc1cc(-c2nc3occn3c2-c2ccnc(NCCCNS(=O)(=O)c3ccccc3)n2)ccc1F` the growth was -22.4% (active).
With `CCN1C(=O)N(CC)C2C1NN=c1s/c(=C3\C(=O)N(CCc4ccccc4)c4ccccc43)c(=O)n12` (stereo not given) the growth was 7.69% (active).
In the case of `C=C1C(=O)O[C@H]2[C@H]1CC/C(CNC(=O)c1cc3ccccc3[nH]1)=C\CC[C@@]1(C)O[C@@H]21`, the growth is reported as -87.6% (active).
With `COc1cc(C2C3=C(COC3=O)N(CCO)c3cc4c(cc32)OCCO4)cc(OC)c1OC` (stereo not given) the growth was -30.9% (active).

Point of comparison: `Cc1nn(-c2ccccc2)c(/N=C/N(C)C)c1/C=C/C(=O)c1ccc(Cl)cc1`, growth 89.3%. Against it:
- COC(=O)/C=C1/SC(=Nc2cccc(Cl)c2)N(CCc2c[nH]c3ccc(O)cc23)C1=O — lower, 41.4%
- Cc1[nH]c(C(=O)Nc2cccc(OC3CCNCC3)c2)c(Cl)c1Cl — lower, 85.5%
- O=C(CCCCCCN1CC(=O)N2[C@@H](C3CCCCC3)c3[nH]c4ccccc4c3C[C@H]2C1=O)NO — lower, 66%
- COc1cc2c(/C=C3\C(=O)Nc4ccccc43)c(C(=O)O)[nH]c2cc1C — higher, 109%
- C=NNc1ccccc1 — higher, 98.8%
- COC(=O)c1nc(-c2ccccc2)oc1S(=O)(=O)N1CCC(C(N)=O)CC1 — lower, 81.6%
- COc1cccc(OC)c1Oc1c(-c2nc3ccccc3s2)c(C)nn1-c1ccccc1 — lower, 73.7%
- COC(c1ccc2ccccc2c1)C(C)C(F)F (stereo not given) — higher, 112%
- O=C1NC(=O)c2c1c1c3ccccc3[nH]c1c1oc3cc(Br)ccc3c21 — lower, 55.9%
- CCN(CC)CCOc1ccc(Nc2ncc3cc(-c4ccc(O)cc4)c(=O)n(C)c3n2)cc1 — higher, 92.9%
- NC(=S)N/N=C/c1cn(-c2ccccc2)nc1-c1cc2ccccc2oc1=O — lower, 46.3%
- CCNc1nc(-c2ccc(F)cc2)c(C#N)c(=O)n1C — lower, 57.3%
- CCN1C(=S)N(CC)C2C1NC(=S)N2/N=C/C=C/c1ccccc1OC (stereo not given) — lower, 17.3%
- N#Cc1nc(-c2ccc(F)cc2)oc1S(=O)(=O)N1CCN(c2ccc(F)cc2)CC1 — higher, 93.1%
- N=c1sc(Cc2cc(Cl)ccc2Cl)cn1CC(=O)c1ccccc1 — lower, 37.3%
- COc1ccc2cc(-c3cnc4nonc4n3)ccc2c1 — lower, 31.8%
- CCNC(=O)Oc1ccc(/C(=C(/C)Cc2ccc(OC)cc2)c2ccc(OCCN3CCCC3)cc2)cc1 — lower, 57.7%
- COc1cc2c(cc1O)[C@@]1(C)[C@H](c3ccccc3Br)OC(=O)N1CC2 — lower, 68%
- COc1cccc(C(=O)OCC(O)C(=O)NC23CC4CC(CC(C4)C2)C3)c1 (stereo not given) — higher, 99.2%
- Cc1ccc(C(=O)c2ccc(CC(=O)N/N=C/c3ccc(O)cc3O)n2C)cc1 — lower, 39.3%
- O=C(Nc1cccnc1Nc1ccc(Cl)cc1)c1cn(Cc2ccc(F)cc2)nn1 — higher, 100%
- O=C(CCCCNC(=O)c1cc(=O)c(O)co1)Nc1ccccc1 — higher, 98.6%
- O=c1ccc2nc(C(F)(F)F)nn(-c3ccccc3)c-2c1 — lower, 32.7%
- CN1CCCc2cc(/C=C3/SC(=S)N(CCc4ccc(O)cc4)C3=O)ccc21 — higher, 92%
- CCn1cc(C(=O)NN=C2CCCCCC2)c(=O)c2ccc(C)nc21 — lower, 87.1%
- CCOC(=O)C1=C(C)N=C2SC=C(c3ccccc3)N2[C@H]1c1cn[nH]c1-c1ccc(Cl)cc1 — lower, 49.7%
- COc1ccc(Nc2ncccc2NC(=O)c2cn(Cc3cccc(Oc4ccccc4)c3)nn2)cc1OC — lower, 45.1%
- CC(CN)[C@@H]1CC[C@]2(CO)CC[C@]3(C)[C@H](CC[C@@H]4[C@@]5(C)CCC(N)C(C)(C)[C@@H]5CC[C@]43C)[C@@H]12 (stereo not given in full) — lower, 57.5%
- O=C(CCC(=O)c1nc2ncccc2[nH]1)NN1C(=O)CSC1c1ccc(Cl)cc1 (stereo not given) — higher, 104%
